Assay results: the supplement of paper PMC11732987, “Enantioselective OTUD7B fragment discovery through chemoproteomics screening and high-throughput optimisation” (Communications Chemistry, 2025)
Values without a mark were called inactive.

What was measured:
Assay in all cases: log2 ratio of Biotin-Ahx-Ub-VS probe labelling (fragment/DMSO); higher = less target engagement (more negative = stronger competition), active = hit call of the paper (q ≤ 0.05, log2 ratio ≤ -1)
Settings in all cases: compound concentration: 200 uM; treatment time: 3 h
USP19 = target: T1, USP19 (UniProt O94966)
T1 sequence (whole entry): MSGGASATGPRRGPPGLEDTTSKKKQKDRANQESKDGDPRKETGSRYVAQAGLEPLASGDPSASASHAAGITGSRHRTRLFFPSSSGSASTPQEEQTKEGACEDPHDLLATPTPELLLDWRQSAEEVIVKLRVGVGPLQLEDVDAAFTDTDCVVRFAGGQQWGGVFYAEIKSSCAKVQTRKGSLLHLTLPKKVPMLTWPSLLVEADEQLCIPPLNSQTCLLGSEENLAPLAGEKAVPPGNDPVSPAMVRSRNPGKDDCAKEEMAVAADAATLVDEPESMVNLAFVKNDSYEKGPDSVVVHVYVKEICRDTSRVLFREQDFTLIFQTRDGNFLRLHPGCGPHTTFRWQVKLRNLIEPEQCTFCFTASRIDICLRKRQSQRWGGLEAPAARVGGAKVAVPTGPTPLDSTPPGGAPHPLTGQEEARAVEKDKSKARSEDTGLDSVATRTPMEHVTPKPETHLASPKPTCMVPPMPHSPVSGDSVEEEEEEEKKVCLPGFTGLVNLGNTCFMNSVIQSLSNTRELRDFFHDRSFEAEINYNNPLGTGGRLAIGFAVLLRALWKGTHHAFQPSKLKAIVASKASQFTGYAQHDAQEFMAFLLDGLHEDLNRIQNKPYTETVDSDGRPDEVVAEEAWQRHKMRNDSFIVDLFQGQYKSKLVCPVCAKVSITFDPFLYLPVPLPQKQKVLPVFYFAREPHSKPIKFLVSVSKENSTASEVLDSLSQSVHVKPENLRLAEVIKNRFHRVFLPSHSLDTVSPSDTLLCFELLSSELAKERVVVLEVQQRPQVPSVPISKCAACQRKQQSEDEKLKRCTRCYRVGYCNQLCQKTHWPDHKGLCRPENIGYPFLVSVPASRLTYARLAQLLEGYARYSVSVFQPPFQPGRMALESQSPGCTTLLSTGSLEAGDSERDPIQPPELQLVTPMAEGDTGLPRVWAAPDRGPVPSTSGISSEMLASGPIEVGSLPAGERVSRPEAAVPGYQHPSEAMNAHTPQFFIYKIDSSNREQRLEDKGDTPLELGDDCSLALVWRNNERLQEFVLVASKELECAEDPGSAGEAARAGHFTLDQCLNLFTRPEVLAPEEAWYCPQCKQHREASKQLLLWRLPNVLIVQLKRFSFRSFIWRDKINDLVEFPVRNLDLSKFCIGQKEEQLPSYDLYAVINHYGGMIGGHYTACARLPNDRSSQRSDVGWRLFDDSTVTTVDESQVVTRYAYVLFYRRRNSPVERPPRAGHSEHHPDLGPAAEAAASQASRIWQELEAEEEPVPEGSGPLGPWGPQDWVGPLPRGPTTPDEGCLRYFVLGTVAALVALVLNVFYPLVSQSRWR
Method in brief: (§1)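 Using Biotin-Ahx-Ub-VS at 0.5 µM final for 1 h, DUBs were labelled in HEK293T lysate (495 µg per sample) that had first been treated in triplicate with fragment at 200 µM or vehicle for 3 h. NeutrAvidin enrichment, LysC and trypsin digestion and diaPASEF LC-MS/MS followed. Spectronaut label-free quantities were global-median-normalised. Values are average log2 fragment/vehicle ratios by unpaired t-test, using proteins with ≥2 unique peptides.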

USP22 = target: T2, USP22 (UniProt Q9UPT9)
T2 sequence (whole entry): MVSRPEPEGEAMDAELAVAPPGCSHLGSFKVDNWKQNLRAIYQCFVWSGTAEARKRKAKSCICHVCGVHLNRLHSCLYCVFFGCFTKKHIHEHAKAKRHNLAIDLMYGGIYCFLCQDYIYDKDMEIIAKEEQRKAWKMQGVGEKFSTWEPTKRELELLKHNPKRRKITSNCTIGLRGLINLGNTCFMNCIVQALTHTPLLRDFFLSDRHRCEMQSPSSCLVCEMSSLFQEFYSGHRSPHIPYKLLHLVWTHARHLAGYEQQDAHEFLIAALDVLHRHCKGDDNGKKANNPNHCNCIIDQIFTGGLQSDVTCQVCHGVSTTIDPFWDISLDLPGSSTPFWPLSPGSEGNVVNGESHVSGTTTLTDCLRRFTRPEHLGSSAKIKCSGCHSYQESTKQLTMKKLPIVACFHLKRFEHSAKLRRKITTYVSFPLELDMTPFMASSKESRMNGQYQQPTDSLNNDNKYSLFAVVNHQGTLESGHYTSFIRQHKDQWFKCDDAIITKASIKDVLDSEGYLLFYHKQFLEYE
Method in brief: as §1

USP24 = USP24 (UniProt Q9UPU5)
USP24, sequence (Q9UPU5 whole entry): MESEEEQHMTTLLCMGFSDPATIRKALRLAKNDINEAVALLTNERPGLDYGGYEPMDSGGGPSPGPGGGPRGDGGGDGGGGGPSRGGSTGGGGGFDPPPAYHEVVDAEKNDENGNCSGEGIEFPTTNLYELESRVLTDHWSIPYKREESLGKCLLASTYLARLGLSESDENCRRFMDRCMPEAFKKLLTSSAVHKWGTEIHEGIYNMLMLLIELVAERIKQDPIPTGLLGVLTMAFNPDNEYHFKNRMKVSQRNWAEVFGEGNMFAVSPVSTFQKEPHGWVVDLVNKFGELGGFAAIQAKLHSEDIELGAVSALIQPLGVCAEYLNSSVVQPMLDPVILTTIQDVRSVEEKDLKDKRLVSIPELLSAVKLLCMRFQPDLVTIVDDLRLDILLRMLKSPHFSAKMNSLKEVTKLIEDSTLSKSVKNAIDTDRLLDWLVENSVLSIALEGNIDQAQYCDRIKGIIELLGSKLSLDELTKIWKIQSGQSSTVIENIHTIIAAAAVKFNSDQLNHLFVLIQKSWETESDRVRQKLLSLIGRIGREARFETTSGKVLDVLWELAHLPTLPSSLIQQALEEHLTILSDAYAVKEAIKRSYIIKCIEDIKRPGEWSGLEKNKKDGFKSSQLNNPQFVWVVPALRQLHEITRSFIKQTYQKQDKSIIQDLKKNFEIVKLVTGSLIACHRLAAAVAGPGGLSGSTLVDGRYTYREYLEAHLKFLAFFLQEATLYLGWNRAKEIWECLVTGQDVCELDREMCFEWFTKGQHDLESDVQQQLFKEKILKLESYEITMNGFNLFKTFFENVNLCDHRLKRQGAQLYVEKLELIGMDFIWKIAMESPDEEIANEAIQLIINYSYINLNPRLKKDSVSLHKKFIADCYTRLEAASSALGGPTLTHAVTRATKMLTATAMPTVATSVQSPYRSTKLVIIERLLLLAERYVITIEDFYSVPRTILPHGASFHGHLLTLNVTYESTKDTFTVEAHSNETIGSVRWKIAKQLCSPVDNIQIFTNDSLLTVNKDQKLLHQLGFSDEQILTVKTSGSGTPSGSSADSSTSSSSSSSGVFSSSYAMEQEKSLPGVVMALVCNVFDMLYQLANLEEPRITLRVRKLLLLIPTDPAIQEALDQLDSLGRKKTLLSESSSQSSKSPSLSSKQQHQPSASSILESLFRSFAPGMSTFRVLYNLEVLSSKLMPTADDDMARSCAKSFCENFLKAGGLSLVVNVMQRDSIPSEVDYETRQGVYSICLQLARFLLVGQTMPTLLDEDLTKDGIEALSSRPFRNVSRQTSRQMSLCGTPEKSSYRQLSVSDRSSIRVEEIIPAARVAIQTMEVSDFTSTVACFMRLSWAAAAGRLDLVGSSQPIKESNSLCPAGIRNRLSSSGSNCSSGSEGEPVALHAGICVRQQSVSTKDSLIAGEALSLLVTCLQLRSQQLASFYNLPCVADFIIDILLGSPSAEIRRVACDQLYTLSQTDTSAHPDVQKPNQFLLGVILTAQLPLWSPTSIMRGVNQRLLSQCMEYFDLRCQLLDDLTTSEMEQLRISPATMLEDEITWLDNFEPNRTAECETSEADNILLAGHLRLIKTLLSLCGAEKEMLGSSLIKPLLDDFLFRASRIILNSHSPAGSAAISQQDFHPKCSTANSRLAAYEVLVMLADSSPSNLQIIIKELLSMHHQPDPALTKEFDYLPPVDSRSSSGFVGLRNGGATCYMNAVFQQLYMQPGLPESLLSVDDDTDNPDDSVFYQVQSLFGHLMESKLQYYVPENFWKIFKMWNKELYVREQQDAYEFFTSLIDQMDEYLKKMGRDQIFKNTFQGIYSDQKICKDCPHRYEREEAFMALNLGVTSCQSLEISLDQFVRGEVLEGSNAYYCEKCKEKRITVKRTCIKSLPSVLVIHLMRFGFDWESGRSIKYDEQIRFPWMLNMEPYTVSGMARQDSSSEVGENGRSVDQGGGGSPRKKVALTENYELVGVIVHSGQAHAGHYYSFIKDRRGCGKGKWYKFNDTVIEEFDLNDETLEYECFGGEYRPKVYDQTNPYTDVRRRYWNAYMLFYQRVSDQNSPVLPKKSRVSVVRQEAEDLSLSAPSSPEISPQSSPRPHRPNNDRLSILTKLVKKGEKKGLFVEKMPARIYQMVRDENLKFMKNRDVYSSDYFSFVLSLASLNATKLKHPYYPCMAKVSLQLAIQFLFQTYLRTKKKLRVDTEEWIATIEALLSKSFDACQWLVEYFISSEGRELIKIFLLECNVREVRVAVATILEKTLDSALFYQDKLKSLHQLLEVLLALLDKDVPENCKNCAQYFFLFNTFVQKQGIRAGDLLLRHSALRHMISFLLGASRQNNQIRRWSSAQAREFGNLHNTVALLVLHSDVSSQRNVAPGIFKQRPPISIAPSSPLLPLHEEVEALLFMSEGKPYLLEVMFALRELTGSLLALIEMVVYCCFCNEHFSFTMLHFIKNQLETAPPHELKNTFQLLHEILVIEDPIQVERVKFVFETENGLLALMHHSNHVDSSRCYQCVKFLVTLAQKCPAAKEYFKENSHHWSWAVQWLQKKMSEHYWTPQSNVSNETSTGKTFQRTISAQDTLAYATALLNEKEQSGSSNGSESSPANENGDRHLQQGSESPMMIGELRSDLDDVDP
Method in brief: as §1

USP25 = target: T3, USP25 (UniProt Q9UHP3)
T3 sequence (whole entry): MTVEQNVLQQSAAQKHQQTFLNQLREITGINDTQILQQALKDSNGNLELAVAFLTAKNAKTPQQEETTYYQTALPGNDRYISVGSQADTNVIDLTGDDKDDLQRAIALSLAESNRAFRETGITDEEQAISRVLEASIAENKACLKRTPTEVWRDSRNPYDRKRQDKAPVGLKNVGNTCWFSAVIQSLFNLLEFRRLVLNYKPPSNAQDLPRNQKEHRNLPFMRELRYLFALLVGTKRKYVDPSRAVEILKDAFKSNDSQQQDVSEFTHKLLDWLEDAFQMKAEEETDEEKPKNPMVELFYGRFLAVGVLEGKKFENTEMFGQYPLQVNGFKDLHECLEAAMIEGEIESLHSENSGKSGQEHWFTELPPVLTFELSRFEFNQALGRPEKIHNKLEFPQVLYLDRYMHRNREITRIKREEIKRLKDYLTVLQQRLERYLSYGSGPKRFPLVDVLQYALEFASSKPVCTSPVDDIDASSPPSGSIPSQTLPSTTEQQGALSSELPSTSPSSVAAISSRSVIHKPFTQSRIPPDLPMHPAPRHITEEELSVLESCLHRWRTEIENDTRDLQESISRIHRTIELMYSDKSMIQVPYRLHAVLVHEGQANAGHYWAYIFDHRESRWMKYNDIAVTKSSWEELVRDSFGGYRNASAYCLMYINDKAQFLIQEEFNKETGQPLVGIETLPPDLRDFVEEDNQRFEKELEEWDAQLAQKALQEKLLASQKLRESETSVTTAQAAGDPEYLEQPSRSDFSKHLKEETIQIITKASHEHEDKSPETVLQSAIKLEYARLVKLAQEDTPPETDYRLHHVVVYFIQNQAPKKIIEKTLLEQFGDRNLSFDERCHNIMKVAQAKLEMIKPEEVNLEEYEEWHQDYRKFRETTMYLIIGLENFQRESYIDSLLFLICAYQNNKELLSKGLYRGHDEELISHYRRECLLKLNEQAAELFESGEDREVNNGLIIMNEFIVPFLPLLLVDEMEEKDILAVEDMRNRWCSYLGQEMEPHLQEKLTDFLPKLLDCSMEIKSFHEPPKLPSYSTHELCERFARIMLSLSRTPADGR
Method in brief: as §1

USP28 = target: T4, USP28 (UniProt Q96RU2)
T4 sequence (whole entry): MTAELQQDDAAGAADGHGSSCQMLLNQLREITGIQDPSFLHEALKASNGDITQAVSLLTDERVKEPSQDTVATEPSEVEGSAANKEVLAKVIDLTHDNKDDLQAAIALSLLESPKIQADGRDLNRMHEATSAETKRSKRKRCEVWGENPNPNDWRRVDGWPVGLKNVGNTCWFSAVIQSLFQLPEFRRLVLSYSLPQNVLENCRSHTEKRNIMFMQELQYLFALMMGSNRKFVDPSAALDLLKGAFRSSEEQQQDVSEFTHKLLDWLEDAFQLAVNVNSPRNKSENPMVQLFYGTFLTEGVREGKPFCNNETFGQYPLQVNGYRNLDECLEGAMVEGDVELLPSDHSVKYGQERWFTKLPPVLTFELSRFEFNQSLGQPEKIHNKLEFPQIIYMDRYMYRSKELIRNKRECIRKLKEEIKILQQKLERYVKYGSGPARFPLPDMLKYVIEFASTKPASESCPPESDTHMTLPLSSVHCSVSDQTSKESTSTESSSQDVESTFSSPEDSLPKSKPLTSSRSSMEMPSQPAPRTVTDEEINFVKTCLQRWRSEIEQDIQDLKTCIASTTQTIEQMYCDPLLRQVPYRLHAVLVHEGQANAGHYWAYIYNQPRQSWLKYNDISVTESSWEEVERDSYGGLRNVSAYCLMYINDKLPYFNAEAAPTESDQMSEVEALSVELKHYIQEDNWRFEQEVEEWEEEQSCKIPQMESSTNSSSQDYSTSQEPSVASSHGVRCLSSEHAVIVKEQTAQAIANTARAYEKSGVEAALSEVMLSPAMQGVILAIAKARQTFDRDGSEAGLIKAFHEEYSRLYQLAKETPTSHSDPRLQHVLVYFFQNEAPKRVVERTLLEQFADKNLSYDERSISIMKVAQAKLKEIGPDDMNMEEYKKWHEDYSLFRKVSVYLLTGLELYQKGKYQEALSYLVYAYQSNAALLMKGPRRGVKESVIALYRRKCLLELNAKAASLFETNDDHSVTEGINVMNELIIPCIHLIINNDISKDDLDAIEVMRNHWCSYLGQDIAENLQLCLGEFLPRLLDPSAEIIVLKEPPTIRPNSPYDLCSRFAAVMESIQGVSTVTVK
Method in brief: as §1

## Cc1conc1C1CN(C(=O)CCl)C1
USP19
  log2 ratio of Biotin-Ahx-Ub-VS probe labelling: -1.19 (active)
USP22
  log2 ratio of Biotin-Ahx-Ub-VS probe labelling: -0.421
USP24
  log2 ratio of Biotin-Ahx-Ub-VS probe labelling: -1.11 (active)
USP25
  log2 ratio of Biotin-Ahx-Ub-VS probe labelling: -0.81
USP28
  log2 ratio of Biotin-Ahx-Ub-VS probe labelling: -1.16 (active)
